Source: PubChem BioAssay (Tox21)
Inconclusive results are not listed. Activity calls are given as the source filed them. Calls follow the shape of the full dose curve.

experiment: p53 small molecule agonists, cell-based qHTS assay with human liver microsomes (AID 1963577); details: HCT-116 p53RE-bla with human liver microsomes, ratio, 16 h; series mostly up to 66 µM; activation: at the top concentration;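 as to activation: p53 response element beta-lactamase reporter cells with liver microsomes plus NADPH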
Excerpt: National Center for Advancing Translational Sciences [NCATS]
Division of Preclinical Innovation [DPI]
U.S. Environmental Protection Agency [EPA]
National Institutes of Environmental Health Sciences [NIEHS]
National Toxicology Program [NTP]
U.S. Food and Drug Administration [FDA]
p53, a tumor suppressor protein, is activated following cellular insult, including DNA damage and other cellular stresses. The activation of p53 regulates cell fate by inducing DNA repair, cell cycle arrest, apoptosis, or cellular senescence. The activation of p53, therefore, is a good indicator of DNA damage and other cellular stresses. […] The activation of the reporter gene under culture conditions can be detected by fluorescence intensity.
Tox21 Assay Protocol Summary:
The p53RE-bla cells were dispensed at 4,000cells/3ul/well in 1536-well black-clear bottom plates. After the assay plates were incubated at 37 C, 5% CO2 incubator for 5 hours, 23 nL of compounds dissolved in DMSO, positive controls or DMSO only was transferred to the assay plate. Following compound addition, 3 uL of human liver microsomes (XenoTech, Kansas City, KS) at final concentration of 0.5 mg/mL and 1uL of Beta-Nicotinamide adenine dinucleotide 2-phosphate (NADPH) at final concentration of 0.5 mg/mL were transferred to the assay plate. The plates were incubated at 37 C for 16 hours. 1 uL of LiveBLAzer detection mixture was added to each well and the plates were incubated at room temperature in the dark for 2 h.
% is scaled to controls: 0 for no effect and ±100 for the full control effect; potency is read from the fitted curve at half-maximal effect.

SMILES	Potency	activation
O=NN1CCOCC1	inactive	
C/C(=N\NC(=O)Nc1cc(F)cc(F)c1)c1ncccc1C(=O)O	inactive	
Cc1cccc(N)c1	inactive	
COc1ccc2c3c1O[C@H]1[C@H](O)CC[C@H]4[C@@H](C2)N(C)CC[C@@]341		0.91% (inactive)
O=C(O)CCCOc1ccc(Cl)cc1Cl		-4.78% (inactive)
O=c1[nH]c(=O)[nH]c(=O)[nH]1	inactive	
CC(C)(c1ccc(OCC2CO2)cc1)c1ccc(OCC2CO2)cc1 (stereo not given)	inactive	
CN(C)N=O	inactive	
c1ccc(-c2ccccc2)cc1		-21.3% (inactive)
CCCC[N+]1(C)CCCC1 (tested in a mixture with another compound)		0.431% (inactive)
CCCC[N+]1(C)CCCC1	inactive	
O=P(O)(Oc1ccccc1)Oc1ccccc1		13.9% (inactive)
BrCCc1ccccc1		3.11% (inactive)
CCOP(=O)(CN(CCO)CCO)OCC		8.2% (inactive)
O=c1ccc(=O)[nH][nH]1		-4.05% (inactive)
CC(C)=CC1C(C(=O)OCc2cccc(Oc3ccccc3)c2)C1(C)C (stereo not given)	inactive	
COc1ccc(N)cc1	inactive	
CC(=O)C(C)(C)C		0.955% (inactive)
COC(C)(C)CCCC(C)C/C=C/C(C)=C/C(=O)OC(C)C (stereo not given)		0.929% (inactive)
COP(=O)(OC)C(O)C(Cl)(Cl)Cl (stereo not given)	1460 nM (active)	

SMILES	Potency	activation
C#CCOC(=O)/C=C(C)/C=C/CC(C)CCCC(C)C (stereo not given)		0.846% (inactive)
CNC(=O)Oc1cccc2ccccc12		2.13% (inactive)
CCCCC(CC)COC(=O)c1c(Br)c(Br)c(Br)c(Br)c1C(=O)OCC(CC)CCCC (stereo not given)		1.72% [at 30.3 µM] (inactive)
Oc1ccc(Cl)c(Cl)c1		-1.62% (inactive)
N#Cc1ccccc1N		4.48% (inactive)
C=CC(=O)OCC(C)C		0.598% (inactive)
Cc1cccc(N)c1N	inactive	
CC(C)OS(C)(=O)=O		2.91% (inactive)
CC(=O)CC(c1ccc(Cl)cc1)c1c(O)c2ccccc2oc1=O (stereo not given)		-2.14% (inactive)
O=C(NCc1cccnc1)Nc1ccc([N+](=O)[O-])cc1		-4.76% (inactive)
Cc1cccc(C#N)c1		3.14% (inactive)
CC(=O)CCC(C)=O		3.27% (inactive)
[N-]=[N+]=[N-]	inactive	
O=C(CCN1CC1)OCC(CO)(COC(=O)CCN1CC1)COC(=O)CCN1CC1		1.75% (inactive)
NC(=O)CF		-0.0401% (inactive)
O=P(O)(O)CN(CP(=O)(O)O)CP(=O)(O)O	inactive	
CCCCC(CC)C(=O)Cl (stereo not given)	inactive	
CCCCCCCCOC(=O)c1ccccc1C(=O)OCCCCCCCC	inactive	
[O-][Cl+2]([O-])O	inactive	
Clc1cccc(C(Cl)(Cl)Cl)n1	inactive	
